This assay deals with HL-60(TB) leukemia. As to the kind of experiment: NCI-60 one-dose screen, 48 h (100 = growth as untreated, 0 = no growth, -100 = all killed). Conditions: 10 µM unless noted.

Structures are written as SMILES. The panel holds about 83,000 compounds, 20% with a hit somewhere; the sample as a whole holds those more often.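 48-hour exposure, single concentration, 96-well plates; percent growth endpoint where 0 means no net growth. Active: below 10.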 A number with no mark means an inactive call. Activity calls are given as the source filed them.

Regarding `O=C(Nc1ccc(NC(=O)c2cc(=O)[nH]c3ccccc23)cc1)Nc1cccc(Cl)c1`, the growth is 78.7%.

For `COc1ccc(/C(C)=C(\c2ccc(OCCN3CCCCCC3)cc2)c2ccc(OC(=O)c3ccccc3)cc2)cc1`, the growth was 31.2%.

Consider `Nc1nc(Cl)c2[nH]cnc2n1`, for which the growth was 89.5%.

For `Cc1ccc2c(c1)C(=O)/C(=C/c1ncc([N+](=O)[O-])n1C)O2`, the growth is -13% (active).

For the compound `CS(=O)(=O)N1CCN(Cc2cc3nc(-c4cccc5[nH]ncc45)nc(N4CCOCC4)c3s2)CC1`, the growth was 23.6%.

With `N#Cc1c(-c2ccc(F)cc2)nc(N=Nc2c(O)[nH]c3ccccc23)nc1N1CCOCC1`, the growth was 101%.

Turning to `CCC(c1ccccc1)C(CC)c1ccc(O)c(O)c1` (stereo not given), the growth is 68%.

On to `CN(C)CCN1C(=O)c2cccc3c(N)ccc(c23)C1=O`, for which the growth was -6.78% (active).

Consider `COc1cc(OC)cc(C2C3=C(COC3=O)Nc3cc(OC)ccc32)c1` (stereo not given), for which the growth is 1.71% (active).

In the case of `CC(C)c1ccc(Cc2cnc(NC(=O)c3cc(Br)cs3)s2)cc1`, the growth was -24% (active).

In the case of `CN(C)c1ccc(/C=N/N=C(\C#N)[S][Sn]([Cl])([c]2ccccc2)[c]2ccccc2)cc1`, the growth is 0.861% (active).

With `Oc1c(CN2CCN(c3ccccc3F)CC2)cc(Br)c2cccnc12`, the growth is -34.4% (active).

For the compound `Cc1cc2nc(-c3c(N)ncc(C#N)c3-c3ccc(Cl)cc3)[nH]c2cc1C`, the growth is 89.5%.

Turning to `O=C(N/N=C\c1cc(Br)cc(Br)c1O)N/N=C/c1cc(Br)cc(Br)c1O`, the growth is 8.67% (active).

As to `CC1=C[C@H]2c3c(c(O)c(O)c4oc5c(C)cccc5c(=O)c34)[C@H](c3cc(O)c(O)c4oc5c(C)cccc5c(=O)c34)[C@H]2C(C)(C)C1`, the growth was -14.5% (active).

Turning to `CC[N+]1(CC)CC[N+]2(CCCC(C)CC2)CC1` (stereo not given), the growth is 101%.

With `Cc1cc(N=O)cc(C(C)(C)C)c1O`, the growth is 99.6%.

Take `O=C1NC(=S)S/C1=C\c1cccc([N+](=O)[O-])c1`: the growth is 83.8%.

Consider `NC(=O)SCC(=O)Nc1ccccc1-c1ccccc1`, for which the growth is 80.3%.

`COC(=O)c1cccc2c1N(C)c1c(cccc1C(=O)OC)CC2`: the growth was 71.6%.

With `CCN(CC)CCCC(Cc1ccccc1)Nc1c2ccc(Cl)cc2nc2ccc(OC)cc12` (stereo not given), the growth is 19.5%.

`CCCOC(=O)C(O)c1ccccc1` (stereo not given): the growth was 113%.

`O=C1Nc2ccccc2/C1=C/C(=O)c1ccc(N2CCCCC2)cc1`: the growth is -6.32% (active).

As for `CCN(CC)C(=O)C1=C(C)NC(=O)NC1c1ccc2c(c1)OCO2` (stereo not given), the growth is 101%.

Consider `CC(=O)Oc1csc(N(C(C)=O)c2cc(C(=O)O)cc(C(=O)O)c2)n1`, for which the growth is 113%.

As to `N[C@@H](Cc1ccccc1)[C@@H](O)C(=O)NCc1ccc(F)cc1`, the growth was 101%.

With `CN1CCN(c2ccc(-c3cc4c(Nc5ccc(F)c(Cl)c5)ncnn4c3)cn2)CC1`, the growth is 72.8%.

Take `Cn1ccnc1C(=O)/C=C/c1ccc(C(=O)Nc2nc3ccccc3[nH]2)cc1`: the growth is 26.7%.

For `Clc1ccc2c(c1)N(CCCN1CCCC1)c1ccccc1S2`, the growth was 17.1%.

As to `CNC(=O)c1cc(Oc2ccc3nc(Nc4ccc(Cl)c(C(F)(F)F)c4)ccc3c2)ccn1`, the growth is 62.6%.

For the compound `CCCCn1c(C)nc2cc(Nc3nc(N4CCCCC4)nc4nc[nH]c34)ccc21`, the growth is 78.4%.

On to `CSc1ccc2c3c(n(CCCn4ccnc4)c(=O)c2c1)-c1ccccc1C3=O`, for which the growth was 15.5%.

Turning to `Cc1c2c(cc[n+]1Cc1ccccc1)c1ccc(OCC3CCCCC3)cc1n2CC1CCCCC1`, the growth is -53.4% (active).

For the compound `CC(=O)NCC1c2c(n(C)c3c(Cl)c(Cl)ccc23)C(=O)NC1(C)C` (stereo not given), the growth was 84%.

On to `C[C@]12CC[C@@H]3c4cc(OC(F)F)c(OS(N)(=O)=O)cc4CC[C@H]3[C@@H]1CC[C@@H]2O`, for which the growth is 1.17% (active).

As for `N#Cc1c(-c2ccc(Cl)cc2)cc(-c2cc(O)ccc2O)nc1N`, the growth was 68.2%.

Regarding `COC(=O)[C@H](CSC)N(C)C(=O)[C@@H]1CSSC[C@@H](NC(=O)c2nc3ccccc3cc2O)C(=O)NCC(=O)N1C`, the growth was 0.567% (active).

On to `COc1ccc(NC(=O)n2nc(/C=C\c3ccc(O)c(OC)c3)cc2/C=C\c2ccc(O)c(OC)c2)cc1`, for which the growth is 5.32% (active).

Take `O=c1ccn(C2OC(CO)C(O)C2F)c(=O)[nH]1` (stereo not given): the growth is 130%.

Take `O=C(N/N=C/C[C@@H]1[C@@H](/C=C/[C@@H](O)COc2cccc(Cl)c2)[C@H](O)C[C@@H]1O)c1ccncc1`: the growth is 87.5%.

For the origin of these results see PubChem BioAssay (NCI).
